Sm TGR block = blocks Schistosoma mansoni thioredoxin glutathione reductase; Q962Y6; purified TGR, DTNB reduction, TNB absorbance 405 nm; Potency, µM (titrated, usually from 114 µM), inactives show at the highest dose activity change, negative = inhibition, usual class: inhibitors; 360,000 tested, 3% active; AID 485364; further: potency means the concentration at half of the fitted maximal effect; nearly all actives have a fitted effect of over 60% in size
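TGR 20 nM + NADPH 100 uM (dispensed conc.), cpd preinc 15 min RT; start with NADPH (500 uM addition) then DTNB (15 mM addition). Kinetic TNB absorbance, 405 nm filter. Four-parameter Hill fit across titration.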
VACV Venus inh = vaccinia inhibition (Venus reporter) | 330,000 tested, 0.46% active | Potency, µM (titrated, usually from 36.5 µM), without a hit: at the highest dose activity change, negative = inhibition, hits mostly inhibitors | Vaccinia virus Venus reporter expression, fluorescence; calls by dose curve; tested in A549 cells; further: potency means the concentration at half of the fitted maximal effect; nearly all actives have a fitted effect of over 30% in size
FMDV antiviral = foot and mouth disease virus antiviral activity; FMDV antiviral cell-based qHTS; Potency, µM (series often up to 57.9 µM), for the others: at the highest dose activity change, negative = inhibition, usual class: inhibitors; 410,000 tested, 1.2% active; calls by dose curve; tested in HEK293T cells; further: read-out not given here; potency means the concentration at half of the fitted maximal effect; nearly all actives have a fitted effect of over 45% in size
Vaccinia mCherry = vaccinia inhibition (mCherry reporter) | Vaccinia virus mCherry reporter infection, fluorescence | Potency, µM (titrated, usually from 36.5 µM), for the others: top-dose activity change, negative = inhibition, actives largely listed as inhibitors | 310,000 tested, 0.63% active | AID 720579; calls by dose curve; tested in A549 cells; further: potency means the concentration at half of the fitted maximal effect; nearly all actives have a fitted effect of over 35% in size
HCMV antiviral = inhibitors of human cytomegalovirus; 410,000 tested, 4.5% active; activity change, negative = inhibition, % at 57.5 µM; AID 1259415; HFF cells, HCMV-luciferase reporter, 72 h; hits give low values; in the data active means activity change below about -60%; inconclusive means no clear call, values can overlap the other calls; inactive means above about -39%
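Screen run at 2 compound doses on HFFs infected with reporter HCMV, MOI 1 PFU/cell. Luciferase activity from cell lysates at 72 h post infection gave inhibition relative to buffer-only and Salinomycin wells.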
HCV inhibitor = blocks hepatitis C virus. Huh7.5.1 HCVcc-Cre infection, luciferase reporter, 44 h. Potency, µM (highest dose often 41.8 µM), without a hit: at the highest dose activity change, negative = inhibition, usual class: inhibitors. 340,000 tested, 3.4% active. AID 651820; further: potency means the concentration at half of the fitted maximal effect
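Antiviral activity was scored by luciferase reporter output from cells infected with HCVcc-Cre (~0.5 moi) in presence of compound, 44 h infection period, cells seeded 1,000/well 4 h prior.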
* hit, by the source's call; i = inactive; ? = inconclusive; · = no result shown; [ ] = remark or other dose. Only some compounds are listed: those with a hit (about 9.3% of all), similar ones and a draw of the others. Unless noted, the call rests on the fitted dose curve; in most records, active means well fitted curve in the direction sought with a large enough effect; inconclusive means small, poorly fitted or top-dose-only effect, or another doubt; inactive means no such curve, though single readings can be large; an effect the other way counts as inactive or inconclusive. On the % scale 0 is the no-effect control and ±100 the full control effect.

SMILES	Sm TGR block	VACV Venus inh	FMDV antiviral	Vaccinia mCherry	HCMV antiviral	HCV inhibitor
CCn1c(SCC(=O)OCc2ccccc2)nnc1-c1ccco1	-12%	·	13%	·	26	31%
Cc1ccc(Cc2nc(-c3ccncc3)no2)cc1	3%	·	-1%	·	-19	5%
Cc1ccn2c(-c3csc(NCc4ccccc4)n3)c(C)nc2c1	3%	?	16µM*	·	-81*	10µM*
COc1ccc(C(C)=O)cc1CSc1nnc(-c2ccncc2)n1C	-5%	-16%	7%	i	-3	12%
COc1cccc(NC(CNS(=O)(=O)c2ccc(Cl)cc2)c2ccccc2)c1 (stereo not given)	3%	?	-20%	?	-100*	·
CN(C(=O)c1cccc(NC(=O)Cc2cccc(NC(=O)C3CCCN(C(=O)c4ccccc4)C3)c2)c1)C1CCC1 (stereo not given)	·	-9%	-13%	-29%	8	12%[8.37 µM]
CC1CCCCN1CC(O)COCCC12CC3CC(CC(C3)C1)C2 (stereo not given)	5%	-1%	?	?	-23	?
CCOC(=O)C1=C(C)Nc2nc(C)nn2C1c1ccc(OCC)c(OC)c1 (stereo not given)	11%	0%	22%	-8%	29	12%
Cc1cc(/C=N/n2c(COc3ccccc3C)nc3ccccc3c2=O)c(O)c([N+](=O)[O-])c1	3%	·	15%	·	-92*	?
CCc1ccc(NC(=O)CN(c2ccc3c(c2)OCO3)S(=O)(=O)c2c(C)noc2C)cc1	0%	-3%	?	7%	-71*	1%
Cc1ccc(S(=O)(=O)NCCN2CCN(S(=O)(=O)c3ccccc3Cl)CC2)cc1	-7%	·	-12%	·	-12	-17%
COc1ccc(-c2nc(CS(=O)CC(=O)N3CCCC3)c(C)o2)cc1 (stereo not given)	7.1µM*	14%	-20%	0%	19	13%
Fc1cccc(Cl)c1-c1nnc2ccc3ccccc3n12	-11%	·	-8%	·	-84*	10µM*
COc1ccc(C(=O)N2CCCN(C)CC2)cc1S(=O)(=O)N1CCCc2ccccc21	-16%	·	32%	·	92	-15%
CN(CC(=O)Nc1cccc(F)c1)C(=O)c1ccc2c(c1)S(=O)(=O)N=C1CCCCCN12	1%	-5%	-4%	-8%	-28	?
O=C(CN1C(=O)CSC1=O)N1CCc2ccccc2C1	-6%	-11%	19%	-11%	-30	9%
CCCn1c(NC(=O)c2cccc(C)c2C)nc2ccccc21	0%	·	35%	·	·	11µM*
N[C@@H](Cc1ccccc1)c1nnc(SCc2ccccc2F)o1	4%	?	0%	11µM*	20	-11%
C[C@@H]1O[C@@H](O[C@@H]2C(=O)c3c(O)cc(O)cc3O[C@H]2c2ccc(O)c(O)c2)[C@H](O)[C@H](O)[C@H]1O	-13%	3%	-12%	-12%	-10	5%
O=C(Nc1cccc(S(=O)(=O)C(F)F)c1)c1ccc(S(=O)(=O)N2CCCC2)cc1	17%	?	-11%	0%	?	5µM*
Cc1cc(N/N=C/c2ccc([N+](=O)[O-])o2)nc2ccccc12	-7%	4%	-24%	?	-79*	10µM*
Cc1oc(=O)c(NC(=O)c2cccc(Cl)c2)cc1C(=O)c1ccccc1	4.5µM*	·	-21%	·	-84*	?
O=C(NCCCN1CCOCC1)C(=O)N/N=C/c1c2ccccc2cc2ccccc12	2%	?	-16%	?	-93*	11µM*
O=C(NCc1ccccc1)/C(=C/c1ccco1)NC(=O)c1ccco1	1%	-10%	17%	-3%	-4	4%
COCCNC(=O)C(=O)Nc1ccc2c(c1)N(S(=O)(=O)c1cccs1)CCC2	-3%	?	0%	-15%	-1	?
O=C(c1cc2c(ccc3ccccc32)oc1=O)N1CCCC1	-8%	-6%	24%	-6%	-90*	3%
O=C(Nc1ccc2c(c1)CCCN2C(=O)c1cccs1)c1ccccc1	-2%	-11%	-15%	-7%	-36	32µM*
CCCCn1c(SCC(=O)Nc2cc(C(F)(F)F)cc(C(F)(F)F)c2)nnc1C(CC)N(C)C (stereo not given)	-3%	?	?	-19%	-88*	?
Cc1cc(N=NC(=O)c2ccccc2O)c2ccccc2c1O	9%	·	-18%	·	-73*	?
CCSc1nc2c(c(-c3ccc(C)o3)c1C#N)CCCC2	-23%	-10%	0%	i	-32	?

Screening data (PubChem)
